The values below come from ChEMBL document CHEMBL1961873, “Compounds: GSK PKIS; Assays: Nanosyn kinase panel” (2012).

The target of experiment [1] is 5'-AMP-activated protein kinase catalytic subunit alpha-2 (Homo sapiens) (UniProt P54646). As to conditions: at 1 µM.
Experiment [2] addresses T1, NUAK family SNF1-like kinase 1 (Homo sapiens) (UniProt O60285).
T1 sequence (whole entry): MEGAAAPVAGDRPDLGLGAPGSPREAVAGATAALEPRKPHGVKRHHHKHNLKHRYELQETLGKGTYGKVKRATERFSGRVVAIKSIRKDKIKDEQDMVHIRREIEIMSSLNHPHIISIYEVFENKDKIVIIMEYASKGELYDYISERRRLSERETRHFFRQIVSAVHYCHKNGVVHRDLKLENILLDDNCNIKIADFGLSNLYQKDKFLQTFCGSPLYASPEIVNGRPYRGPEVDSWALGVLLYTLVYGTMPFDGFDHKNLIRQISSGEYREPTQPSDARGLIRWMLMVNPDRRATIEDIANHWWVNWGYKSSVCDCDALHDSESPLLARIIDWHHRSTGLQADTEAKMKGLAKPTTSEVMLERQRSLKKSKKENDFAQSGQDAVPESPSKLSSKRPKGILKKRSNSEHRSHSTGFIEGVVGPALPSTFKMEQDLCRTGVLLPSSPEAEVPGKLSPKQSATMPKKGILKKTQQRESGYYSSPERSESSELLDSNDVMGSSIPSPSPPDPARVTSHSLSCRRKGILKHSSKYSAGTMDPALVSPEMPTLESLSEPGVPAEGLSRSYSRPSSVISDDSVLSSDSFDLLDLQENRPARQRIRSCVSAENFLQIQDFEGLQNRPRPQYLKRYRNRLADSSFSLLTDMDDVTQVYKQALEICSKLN
Conditions: at 0.1 µM.

In experiment [3] the target is T1, NUAK family SNF1-like kinase 1 (Homo sapiens). As to conditions: at 1 µM.
In experiment [4] the target is T2, Serine/threonine-protein kinase BRSK1 (Homo sapiens) (UniProt Q8TDC3).
T2 sequence (whole entry): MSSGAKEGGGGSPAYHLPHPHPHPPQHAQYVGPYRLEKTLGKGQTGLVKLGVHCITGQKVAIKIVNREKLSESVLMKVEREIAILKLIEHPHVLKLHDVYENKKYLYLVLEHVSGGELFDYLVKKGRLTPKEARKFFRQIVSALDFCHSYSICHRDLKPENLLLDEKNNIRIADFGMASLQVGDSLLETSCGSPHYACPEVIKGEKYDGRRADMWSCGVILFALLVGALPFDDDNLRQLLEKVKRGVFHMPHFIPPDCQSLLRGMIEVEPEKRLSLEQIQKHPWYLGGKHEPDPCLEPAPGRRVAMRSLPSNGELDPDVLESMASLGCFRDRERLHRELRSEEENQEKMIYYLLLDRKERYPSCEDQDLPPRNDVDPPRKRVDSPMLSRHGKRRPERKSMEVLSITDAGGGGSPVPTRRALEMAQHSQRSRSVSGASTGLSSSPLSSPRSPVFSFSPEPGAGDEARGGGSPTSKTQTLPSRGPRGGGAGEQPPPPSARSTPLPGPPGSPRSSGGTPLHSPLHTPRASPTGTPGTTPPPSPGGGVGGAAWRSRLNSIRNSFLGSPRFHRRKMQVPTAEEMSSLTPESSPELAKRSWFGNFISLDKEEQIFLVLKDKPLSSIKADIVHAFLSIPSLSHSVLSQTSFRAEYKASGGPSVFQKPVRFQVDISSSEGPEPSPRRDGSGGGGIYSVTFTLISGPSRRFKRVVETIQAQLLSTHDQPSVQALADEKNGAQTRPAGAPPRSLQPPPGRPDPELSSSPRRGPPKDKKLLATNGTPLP
As to conditions: at 0.1 µM.

Experiment [5] has as its target T2, Serine/threonine-protein kinase BRSK1 (Homo sapiens). As to conditions: at 1 µM.
Experiment [6] addresses T3, Serine/threonine-protein kinase BRSK2 (Homo sapiens) (UniProt Q8IWQ3).
T3 sequence (whole entry): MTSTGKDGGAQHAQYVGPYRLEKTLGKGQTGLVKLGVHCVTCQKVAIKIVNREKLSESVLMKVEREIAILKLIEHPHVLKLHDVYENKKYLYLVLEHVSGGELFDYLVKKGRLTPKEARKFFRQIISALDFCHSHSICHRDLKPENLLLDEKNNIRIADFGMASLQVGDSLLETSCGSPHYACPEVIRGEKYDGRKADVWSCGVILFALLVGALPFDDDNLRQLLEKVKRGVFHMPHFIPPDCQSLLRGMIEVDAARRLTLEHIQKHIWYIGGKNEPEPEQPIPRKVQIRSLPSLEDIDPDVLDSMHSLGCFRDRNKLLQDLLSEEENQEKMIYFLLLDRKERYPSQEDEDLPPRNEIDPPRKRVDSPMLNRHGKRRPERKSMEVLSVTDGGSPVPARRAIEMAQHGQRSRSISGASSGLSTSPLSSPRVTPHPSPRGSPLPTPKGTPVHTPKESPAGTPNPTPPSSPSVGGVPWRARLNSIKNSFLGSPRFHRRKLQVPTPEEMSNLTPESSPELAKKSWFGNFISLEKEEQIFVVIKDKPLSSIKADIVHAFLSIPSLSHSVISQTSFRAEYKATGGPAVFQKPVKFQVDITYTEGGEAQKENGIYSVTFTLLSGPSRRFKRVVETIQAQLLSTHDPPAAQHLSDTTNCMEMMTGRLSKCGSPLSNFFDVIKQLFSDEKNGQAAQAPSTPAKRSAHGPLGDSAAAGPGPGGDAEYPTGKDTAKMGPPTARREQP
As to conditions: at 0.1 µM.

Experiment [7] concerns the target T3, Serine/threonine-protein kinase BRSK2 (Homo sapiens). Conditions: at 1 µM.
In experiment [8] the target is Calcium/calmodulin-dependent protein kinase type 1D (Homo sapiens) (UniProt Q8IU85). As to conditions: at 0.1 µM.
The target is the same in experiment [9]. Conditions: at 1 µM.
Experiment [10] addresses Calcium/calmodulin-dependent protein kinase type II subunit alpha (Homo sapiens) (UniProt Q9UQM7). As to conditions: at 0.1 µM.
For experiment [11] the target is unchanged. As to conditions: at 1 µM.
Experiment [12] deals with Calcium/calmodulin-dependent protein kinase type II subunit delta (Homo sapiens) (UniProt Q13557). As to conditions: at 0.1 µM.
Experiment [13] has the same target. Conditions: at 1 µM.
For experiment [14], the target named is T4, Calcium/calmodulin-dependent protein kinase type IV (Homo sapiens) (UniProt Q16566).
T4 sequence (whole entry): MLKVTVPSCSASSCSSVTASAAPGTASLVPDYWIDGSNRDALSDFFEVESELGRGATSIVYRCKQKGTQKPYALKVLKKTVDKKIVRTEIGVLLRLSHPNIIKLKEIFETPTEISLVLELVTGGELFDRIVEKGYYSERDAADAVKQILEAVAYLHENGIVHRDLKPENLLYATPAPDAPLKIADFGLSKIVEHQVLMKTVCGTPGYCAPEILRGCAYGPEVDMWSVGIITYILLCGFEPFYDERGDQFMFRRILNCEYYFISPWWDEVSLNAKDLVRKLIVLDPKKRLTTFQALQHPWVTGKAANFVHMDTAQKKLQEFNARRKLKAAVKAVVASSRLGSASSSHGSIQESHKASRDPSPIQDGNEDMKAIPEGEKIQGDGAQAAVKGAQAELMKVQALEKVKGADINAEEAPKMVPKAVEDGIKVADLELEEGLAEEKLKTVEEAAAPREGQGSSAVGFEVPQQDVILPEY
Conditions: at 0.1 µM.

For experiment [15], the target named is T4, Calcium/calmodulin-dependent protein kinase type IV (Homo sapiens). As to conditions: at 1 µM.
The target in experiment [16] is T5, Serine/threonine-protein kinase Chk1 (Homo sapiens) (UniProt O14757).
T5 sequence (whole entry): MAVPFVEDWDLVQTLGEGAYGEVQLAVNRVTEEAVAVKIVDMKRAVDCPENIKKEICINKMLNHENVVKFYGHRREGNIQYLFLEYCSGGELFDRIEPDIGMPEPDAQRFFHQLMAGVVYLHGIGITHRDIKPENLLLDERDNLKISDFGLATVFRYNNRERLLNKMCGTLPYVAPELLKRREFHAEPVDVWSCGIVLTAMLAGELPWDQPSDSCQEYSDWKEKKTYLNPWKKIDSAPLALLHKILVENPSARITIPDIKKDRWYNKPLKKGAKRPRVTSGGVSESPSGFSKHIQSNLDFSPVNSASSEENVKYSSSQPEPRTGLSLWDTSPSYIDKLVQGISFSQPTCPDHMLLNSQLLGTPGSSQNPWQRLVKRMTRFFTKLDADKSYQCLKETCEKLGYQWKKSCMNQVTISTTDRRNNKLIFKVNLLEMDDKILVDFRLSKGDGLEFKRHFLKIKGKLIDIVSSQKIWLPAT
Conditions: at 0.1 µM.

Experiment [17] deals with T5, Serine/threonine-protein kinase Chk1 (Homo sapiens). Conditions: at 1 µM.
The target in experiment [18] is Serine/threonine-protein kinase Chk2 (Homo sapiens) (UniProt O96017). Conditions: at 0.1 µM.
Experiment [19] has the same target. As to conditions: at 1 µM.
The target of experiment [20] is Death-associated protein kinase 1 (Homo sapiens) (UniProt P53355). As to conditions: at 0.1 µM.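 Note: reported figure is the mean inhibition of DAPK1.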
Chain of Death-associated protein kinase 1 (Homo sapiens) (P53355 whole entry, looked up): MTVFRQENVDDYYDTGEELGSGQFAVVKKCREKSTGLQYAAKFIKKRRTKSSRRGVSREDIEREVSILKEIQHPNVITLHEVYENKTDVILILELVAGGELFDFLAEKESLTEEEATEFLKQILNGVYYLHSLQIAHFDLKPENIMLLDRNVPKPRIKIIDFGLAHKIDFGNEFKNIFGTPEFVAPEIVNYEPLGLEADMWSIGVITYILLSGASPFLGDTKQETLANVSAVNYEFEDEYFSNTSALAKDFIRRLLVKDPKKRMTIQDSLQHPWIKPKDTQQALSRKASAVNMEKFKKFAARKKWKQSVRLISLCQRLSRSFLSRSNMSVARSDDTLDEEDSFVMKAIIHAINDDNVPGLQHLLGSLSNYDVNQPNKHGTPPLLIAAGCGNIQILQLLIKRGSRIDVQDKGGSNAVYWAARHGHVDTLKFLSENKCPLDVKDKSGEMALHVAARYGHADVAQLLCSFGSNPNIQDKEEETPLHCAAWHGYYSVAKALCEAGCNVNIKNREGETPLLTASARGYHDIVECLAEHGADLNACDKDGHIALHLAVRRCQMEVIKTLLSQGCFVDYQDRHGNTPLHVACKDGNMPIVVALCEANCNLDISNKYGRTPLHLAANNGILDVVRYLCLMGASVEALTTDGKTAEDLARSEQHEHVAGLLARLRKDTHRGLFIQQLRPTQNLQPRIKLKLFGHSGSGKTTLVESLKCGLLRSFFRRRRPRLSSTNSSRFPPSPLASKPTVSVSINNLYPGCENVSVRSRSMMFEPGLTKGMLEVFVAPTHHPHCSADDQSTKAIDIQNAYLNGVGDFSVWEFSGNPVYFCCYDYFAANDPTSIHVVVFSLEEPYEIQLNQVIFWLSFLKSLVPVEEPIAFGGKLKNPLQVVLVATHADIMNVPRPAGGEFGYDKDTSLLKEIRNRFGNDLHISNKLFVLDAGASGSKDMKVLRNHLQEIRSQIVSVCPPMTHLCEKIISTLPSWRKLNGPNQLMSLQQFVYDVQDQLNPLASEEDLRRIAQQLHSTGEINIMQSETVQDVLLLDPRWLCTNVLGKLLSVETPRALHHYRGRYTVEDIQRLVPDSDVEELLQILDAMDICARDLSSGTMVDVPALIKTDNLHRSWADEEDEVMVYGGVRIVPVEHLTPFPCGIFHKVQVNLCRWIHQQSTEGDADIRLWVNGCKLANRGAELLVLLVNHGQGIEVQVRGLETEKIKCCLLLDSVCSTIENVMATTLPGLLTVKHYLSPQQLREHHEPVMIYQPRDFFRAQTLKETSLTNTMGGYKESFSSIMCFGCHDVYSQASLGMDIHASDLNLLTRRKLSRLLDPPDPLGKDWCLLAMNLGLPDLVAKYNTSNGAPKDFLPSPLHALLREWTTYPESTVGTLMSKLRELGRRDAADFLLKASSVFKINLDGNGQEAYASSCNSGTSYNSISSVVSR

Chain of Calcium/calmodulin-dependent protein kinase type II subunit delta (Homo sapiens) (Q13557 whole entry): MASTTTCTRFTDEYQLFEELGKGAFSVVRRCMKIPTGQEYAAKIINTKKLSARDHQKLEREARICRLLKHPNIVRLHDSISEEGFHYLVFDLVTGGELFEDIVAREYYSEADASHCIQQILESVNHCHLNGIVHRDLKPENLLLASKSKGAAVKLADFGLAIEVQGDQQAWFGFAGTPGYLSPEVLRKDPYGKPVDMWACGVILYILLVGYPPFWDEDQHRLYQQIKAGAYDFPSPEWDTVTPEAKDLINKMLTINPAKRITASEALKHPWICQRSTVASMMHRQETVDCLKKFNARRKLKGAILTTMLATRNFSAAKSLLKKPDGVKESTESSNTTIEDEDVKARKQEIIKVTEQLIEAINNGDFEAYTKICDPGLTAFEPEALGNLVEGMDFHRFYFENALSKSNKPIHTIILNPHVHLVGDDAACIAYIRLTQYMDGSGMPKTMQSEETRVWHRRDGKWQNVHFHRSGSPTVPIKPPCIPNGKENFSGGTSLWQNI
Chain of Calcium/calmodulin-dependent protein kinase type II subunit alpha (Homo sapiens) (Q9UQM7 whole entry): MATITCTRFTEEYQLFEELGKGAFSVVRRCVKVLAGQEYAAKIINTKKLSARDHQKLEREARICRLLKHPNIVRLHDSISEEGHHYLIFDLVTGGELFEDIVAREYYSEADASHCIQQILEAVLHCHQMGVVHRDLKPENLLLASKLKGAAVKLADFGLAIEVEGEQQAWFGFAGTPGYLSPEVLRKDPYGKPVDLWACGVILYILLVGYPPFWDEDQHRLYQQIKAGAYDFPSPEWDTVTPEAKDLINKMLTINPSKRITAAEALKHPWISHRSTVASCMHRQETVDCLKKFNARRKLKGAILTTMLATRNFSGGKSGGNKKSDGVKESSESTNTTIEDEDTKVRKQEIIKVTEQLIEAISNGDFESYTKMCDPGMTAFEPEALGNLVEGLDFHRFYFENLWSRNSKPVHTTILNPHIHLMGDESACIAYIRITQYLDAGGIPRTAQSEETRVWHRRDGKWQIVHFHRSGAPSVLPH
Chain of 5'-AMP-activated protein kinase catalytic subunit alpha-2 (Homo sapiens) (P54646 whole entry, looked up): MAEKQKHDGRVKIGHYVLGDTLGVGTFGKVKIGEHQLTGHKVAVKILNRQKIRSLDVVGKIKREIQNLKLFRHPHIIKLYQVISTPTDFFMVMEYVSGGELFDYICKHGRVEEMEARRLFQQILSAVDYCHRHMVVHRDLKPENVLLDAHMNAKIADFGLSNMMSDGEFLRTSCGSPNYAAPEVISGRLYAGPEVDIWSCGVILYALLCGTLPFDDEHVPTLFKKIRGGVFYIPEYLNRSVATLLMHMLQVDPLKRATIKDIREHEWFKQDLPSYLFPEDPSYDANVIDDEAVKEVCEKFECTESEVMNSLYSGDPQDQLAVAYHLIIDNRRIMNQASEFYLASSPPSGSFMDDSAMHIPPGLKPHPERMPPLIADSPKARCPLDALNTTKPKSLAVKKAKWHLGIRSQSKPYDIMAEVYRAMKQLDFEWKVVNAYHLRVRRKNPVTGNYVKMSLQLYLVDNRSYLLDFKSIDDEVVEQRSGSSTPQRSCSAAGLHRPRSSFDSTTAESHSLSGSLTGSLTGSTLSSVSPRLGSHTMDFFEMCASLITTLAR
Chain of Serine/threonine-protein kinase Chk2 (Homo sapiens) (O96017 whole entry): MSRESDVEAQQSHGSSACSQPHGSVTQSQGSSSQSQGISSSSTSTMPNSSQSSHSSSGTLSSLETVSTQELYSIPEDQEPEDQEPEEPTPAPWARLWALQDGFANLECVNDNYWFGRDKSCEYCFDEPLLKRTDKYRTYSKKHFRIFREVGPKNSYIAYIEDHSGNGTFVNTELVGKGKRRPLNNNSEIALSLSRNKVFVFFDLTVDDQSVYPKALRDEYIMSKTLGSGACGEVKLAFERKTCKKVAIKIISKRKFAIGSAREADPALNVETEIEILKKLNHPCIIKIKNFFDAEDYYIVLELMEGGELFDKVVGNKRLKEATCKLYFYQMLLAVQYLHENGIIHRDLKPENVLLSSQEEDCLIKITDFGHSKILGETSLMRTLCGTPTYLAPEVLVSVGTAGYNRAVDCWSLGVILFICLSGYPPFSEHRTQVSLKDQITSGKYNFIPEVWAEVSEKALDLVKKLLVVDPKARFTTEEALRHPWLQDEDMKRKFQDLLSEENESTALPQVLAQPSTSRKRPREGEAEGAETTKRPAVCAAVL
Chain of Calcium/calmodulin-dependent protein kinase type 1D (Homo sapiens) (Q8IU85 whole entry, looked up): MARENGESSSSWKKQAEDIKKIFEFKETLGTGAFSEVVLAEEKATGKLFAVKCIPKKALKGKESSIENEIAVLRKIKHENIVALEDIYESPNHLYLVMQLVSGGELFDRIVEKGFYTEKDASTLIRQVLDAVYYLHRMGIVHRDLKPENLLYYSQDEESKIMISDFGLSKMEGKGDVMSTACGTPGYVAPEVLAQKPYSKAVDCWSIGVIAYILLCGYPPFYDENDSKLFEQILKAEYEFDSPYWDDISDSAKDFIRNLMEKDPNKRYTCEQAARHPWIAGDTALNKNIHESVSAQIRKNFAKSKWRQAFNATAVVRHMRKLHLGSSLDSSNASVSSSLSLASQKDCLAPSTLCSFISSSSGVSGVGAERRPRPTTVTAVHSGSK

Regarding `COc1cccc(-n2cnc3c(N/N=C/c4ccncc4)ncnc32)c1`, the inhibition (usually the drop in the measured response relative to a control, in per cent) in [1] is 1.47%; in experiment [2], 2.39%; in [3], 22.3%; in experiment [4], -0.01%; in [5] it was 4.34%; in experiment [6], -0.23%. In addition, the inhibition in [7] is 6.3%; in [8], 0.54%; in [9], -0.39%; in experiment [10], 0.58%; in experiment [11], 1.18%; in experiment [12] it was -1.07%. For the same molecule, the inhibition was -1.61% in experiment [13]; -2.88% in [14]; -5.3% in experiment [15]; 0.34% in experiment [16]; 0.31% in experiment [17]; -0.94% in experiment [18]. For the same molecule, the inhibition in [19] is -0.32%; in experiment [20], -0.67%.
Turning to `c1ccc(-c2n[nH]cc2-c2ccnc(-c3ccc(OCCN4CCOCC4)cc3)c2)nc1`, the inhibition in experiment [1] came to 4.37%; in [2] it was 5.95%; in [3], 7.16%; in experiment [4], 8.84%; in [5], 6.57%; in experiment [6], 6.13%. The inhibition was 4.06% in [7]; 2.06% in experiment [8]; 3.63% in [9]; -0.64% in experiment [10]; 0.85% in experiment [11]; -1.29% in [12]. Besides, the inhibition was -0.13% in [13]; -0.9% in experiment [14]; 0.4% in experiment [15]; 1.01% in experiment [16]; -1.98% in experiment [17]; 3.21% in [18]. Besides, the inhibition in experiment [19] was 2.24%; in [20] it was 1%.
For `COc1ccc2ncn(-c3cc(O[C@H](C)c4ccccc4Cl)c(C(N)=O)s3)c2c1`, the inhibition was determined as 1.17% in [1]; 0.64% in experiment [2]; 15.7% in experiment [3]; 2.58% in [4]; 17.8% in experiment [5]; 6.22% in [6]. Moreover, the inhibition was 28.1% in experiment [7]; -1.85% in [8]; -1.6% in [9]; 1.3% in [10]; -1.4% in experiment [11]; 2.08% in [12]. Moreover, the inhibition is 4.15% in experiment [13]; -2.83% in experiment [14]; -2.54% in experiment [15]; 0.23% in experiment [16]; 0.19% in [17]; 2.58% in experiment [18]. Moreover, the inhibition in [19] amounted to 1.99%; in experiment [20], 3.77%.
